Values joined by “and” are separate entries in the source; they are usually repeats but may differ in a detail not shown here. Equal entries are not always repeated. Compounds without any hit were thinned out: in the full panel of roughly 79,000, 15% have a hit. A number with no mark means an inactive call. Active and inactive are the calls of the source. Cut-off read from the data, not from the text of the source: active = growth inhibition above about 70%; inactive = the rest.

Here are results for 38 compounds from PubChem BioAssay (NCI).

The first test in a line: NCI Yeast Anticancer Drug Screen. Data for the rad50 strain (AID 155).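 Note: 0% = growth of vehicle-only cultures of the same strain.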 Particulars: S. cerevisiae rad50 strain growth inhibition; at 11.0 µM; hits give high values. A digest of the protocol: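 A DNA repair-deficient yeast mutant serves as the test organism; compound-induced growth inhibition is calculated against vehicle-treated cells.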
Consider `O=C(O)C1CC(c2ccccc2)=NN1c1ccccc1` (configuration not stated), for which the growth inhibition is -1%.

With `CCCCc1ccc(-n2c(C)c(COC(=O)NC)c(COC(=O)NC)c2C)cc1`, the growth inhibition was 31%.

Consider `CCC(=O)c1cc(C(=O)C(=S)SC)cc(C(=O)C(=S)SC)c1`, for which the growth inhibition was 96% (active).

On to `CCn1c(O)c(C=Nc2ccccc2)s/c1=N/Nc1nc(-c2ccccc2)cs1`, for which the growth inhibition is 14%.

Take `Cc1ccccc1N=C(NO)c1ccccc1`: the growth inhibition is 31%.

For the compound `Cc1nc2ccccc2nc1NNc1ccccc1`, the growth inhibition was 9%.

The same test, now with this note: S. cerevisiae rad50 strain growth inhibition; at 33.0 µM; hits give high values.
Consider `O=[N+]([O-])c1cc[n+]([O-])cc1`, for which the growth inhibition is 58%.

With `CC1(C)CC(=O)C(/C=N/c2nc(-c3ccccc3)cs2)=C(O)C1`, the growth inhibition was 40%.

As to `Nc1nc(N)c2nc(CNc3ccc(C(=O)NC(CCC(=O)O)C(=O)O)cc3F)cnc2n1` (configuration not stated), the growth inhibition is 55%.

On to `COC(=O)CC1(O)C(/C=C/c2ccccc2)C(C(=O)OC)C(=O)C(C(=O)OC)C1C(=O)OC` (configuration not stated), for which the growth inhibition was 1%.

Consider `CC(C)(C)c1ccc(NS(=O)(=O)c2ccc(N)cc2)cc1`, for which the growth inhibition is 9%.

In the case of `CCN(CC)CCNc1ccc([N+](=O)[O-])c2nc3ccccc3c(N)c12`, the growth inhibition was 46%.

With `CCCCN(CCCC)C(=O)/C=C/c1ccccc1`, the growth inhibition is 15%.

Take `O=c1[nH]c(-c2ccccc2)nc2c1sc1nc3ccccc3n12`: the growth inhibition was -13%.

Turning to `O=[N+]([O-])c1ccc2c(c1)/C(=N/N=C1c3ccccc3Cc3ccccc31)c1cc([N+](=O)[O-])cc([N+](=O)[O-])c1-2`, the growth inhibition was 98% (active).

In the case of `CC(C)C(C)/C=C\C(C)C1CCC2C3=CC=C4CC(O)CCC4(C)C3CCC21C` (configuration not stated), the growth inhibition was -1%.

Regarding `O=C1Nc2ccc(Br)cc2C1=Nc1ccc2c(c1)OCO2`, the growth inhibition is -27%.

Turning to `CCCCOCn1c(=O)[nH]c(=O)c2cc(Br)ccc21`, the growth inhibition was -24%.

Turning to `Cc1ccc(S/C(=C\C(=O)O)c2ccccc2)cc1`, the growth inhibition was 30%.

Consider `O=[N+]([O-])/C=C/c1cc(Cl)c(/C=C/[N+](=O)[O-])cc1Cl`, for which the growth inhibition was 97% (active).

For `Cc1cc(S(=O)(=O)Nc2nnc3cnc4ccccc4n23)c(S)cc1Cl`, the growth inhibition is 12%.

Turning to `O=C(/C=C/c1cc(Cl)cc(Cl)c1O)c1cccc(O)c1`, the growth inhibition was 97% (active).

`NC1CCCCC1N.Nc1c(N=Nc2ccc(-c3ccc(N=Nc4cc(S(=O)(=O)[O-])c5ccccc5c4N)cc3)cc2)cc(S(=O)(=O)[O-])c2ccccc12.[OH3+].[OH3+].[Pt+4]`: the growth inhibition was 89% (active).

As for `COC(=O)CCC(NC(=S)N/N=C(\C)c1ccccn1)C(=O)OC` (configuration not stated), the growth inhibition was 72% (active).

Regarding `NC(=O)C(=O)NNc1ccccc1`, the growth inhibition was 75% (active).

As to `COc1cc(C2SCC(=O)N2c2ccc(-c3ccc(-n4c(-c5ccccc5)nc5ccccc5c4=O)cc3)cc2)ccc1O` (configuration not stated), the growth inhibition is 8%.

Turning to `COc1ccc(/C=C/c2sc3ccccc3[n+]2CCCCI)cc1OC`, the growth inhibition is 48%.

For `Cc1c(C(C)C)cc(OCCO)cc1C(C)C`, the growth inhibition was 5%.

Turning to `Cc1cc(NCCCCCCCCNc2cc(C)nc3cc(N)ccc23)c2ccc(N)cc2n1`, the growth inhibition was 97% (active).

`C=C(Cl)COC(=O)Nc1cccc(Cl)c1`: the growth inhibition was 80% (active).

In the case of `CC(=O)OC1CC2C(C)(C)C(=O)C=C[C@]2(C)C2CCC3(C)C(=CCC3[C@H](CO)C[C@H](O)C(=O)C(C)(C)O)[C@]12C` (some centres not stated), the growth inhibition was 6%.

On to `COc1ccc(/C=C/C(=O)c2ccccc2)cc1OC`, for which the growth inhibition is 44%.

For `COc1c(O)c(C=O)c(Br)c(C=O)c1O`, the growth inhibition was 47%.

With `O=[N+]([O-])c1cc(Cl)cnc1Br`, the growth inhibition is 90% (active).

Consider `Cc1ccc2c(c1)C1(SC(C)C(=O)N1c1ccc(Cl)cc1)C(=O)N2` (configuration not stated), for which the growth inhibition is 94% (active).

For the compound `COc1cc(CSc2ccc(O)cc2)cc(O)c1O`, the growth inhibition was 6%.

With `Cc1ccc2c3ccc4c(c3n(C)c2c1)C(=O)C=CC4=O`, the growth inhibition was 10%.

As for `O=C(Nc1ccc(Cl)cc1)Nc1nnc2nc(C(C(=O)c3cccc([N+](=O)[O-])c3Cl)c3nc4nnc(NC(=O)Nc5ccc(Cl)cc5)n4[nH]c3=O)c(=O)[nH]n12`, the growth inhibition is 2%.

On to `O=C(O)C1CC(c2ccccc2)=NN1c1ccccc1` (configuration not stated), for which the growth inhibition is 33%.

On to `CCCCc1ccc(-n2c(C)c(COC(=O)NC)c(COC(=O)NC)c2C)cc1`, for which the growth inhibition was 93% (active).

Take `CCC(=O)c1cc(C(=O)C(=S)SC)cc(C(=O)C(=S)SC)c1`: the growth inhibition was 97% (active).

Regarding `CCn1c(O)c(C=Nc2ccccc2)s/c1=N/Nc1nc(-c2ccccc2)cs1`, the growth inhibition is 15%.

On to `Cc1ccccc1N=C(NO)c1ccccc1`, for which the growth inhibition is 59%.

On to `Cc1nc2ccccc2nc1NNc1ccccc1`, for which the growth inhibition was 46%.

Staying with this test, now noted: S. cerevisiae rad50 strain growth inhibition; at 50.0 µM (retest, dose inferred, filed as 5.0); hits give high values.
With `O=[N+]([O-])c1cc[n+]([O-])cc1`, the growth inhibition is 66% and 60%.

`CC1(C)CC(=O)C(/C=N/c2nc(-c3ccccc3)cs2)=C(O)C1`: the growth inhibition was 57%.

`Nc1nc(N)c2nc(CNc3ccc(C(=O)NC(CCC(=O)O)C(=O)O)cc3F)cnc2n1` (configuration not stated): the growth inhibition is 86% (active).

Take `COC(=O)CC1(O)C(/C=C/c2ccccc2)C(C(=O)OC)C(=O)C(C(=O)OC)C1C(=O)OC` (configuration not stated): the growth inhibition was 6%.

Regarding `CC(C)(C)c1ccc(NS(=O)(=O)c2ccc(N)cc2)cc1`, the growth inhibition is -22%.

Take `CCN(CC)CCNc1ccc([N+](=O)[O-])c2nc3ccccc3c(N)c12`: the growth inhibition is 71% (active).

`CCCCN(CCCC)C(=O)/C=C/c1ccccc1`: the growth inhibition is 84% (active).

Take `O=c1[nH]c(-c2ccccc2)nc2c1sc1nc3ccccc3n12`: the growth inhibition was 56%.

Turning to `O=[N+]([O-])c1ccc2c(c1)/C(=N/N=C1c3ccccc3Cc3ccccc31)c1cc([N+](=O)[O-])cc([N+](=O)[O-])c1-2`, the growth inhibition was 96% (active).

Regarding `CC(C)C(C)/C=C\C(C)C1CCC2C3=CC=C4CC(O)CCC4(C)C3CCC21C` (configuration not stated), the growth inhibition was 84% (active).

As for `O=C1Nc2ccc(Br)cc2C1=Nc1ccc2c(c1)OCO2`, the growth inhibition was 60%.

Consider `CCCCOCn1c(=O)[nH]c(=O)c2cc(Br)ccc21`, for which the growth inhibition is 22%.

Consider `Cc1ccc(S/C(=C\C(=O)O)c2ccccc2)cc1`, for which the growth inhibition is 47%.

With `O=[N+]([O-])/C=C/c1cc(Cl)c(/C=C/[N+](=O)[O-])cc1Cl`, the growth inhibition is 53%.

Take `Cc1cc(S(=O)(=O)Nc2nnc3cnc4ccccc4n23)c(S)cc1Cl`: the growth inhibition was 60%.

`O=C(/C=C/c1cc(Cl)cc(Cl)c1O)c1cccc(O)c1`: the growth inhibition is 97% (active).

In the case of `NC1CCCCC1N.Nc1c(N=Nc2ccc(-c3ccc(N=Nc4cc(S(=O)(=O)[O-])c5ccccc5c4N)cc3)cc2)cc(S(=O)(=O)[O-])c2ccccc12.[OH3+].[OH3+].[Pt+4]`, the growth inhibition is 83% (active).

On to `COC(=O)CCC(NC(=S)N/N=C(\C)c1ccccn1)C(=O)OC` (configuration not stated), for which the growth inhibition is 79% (active).

As for `NC(=O)C(=O)NNc1ccccc1`, the growth inhibition is 49%.

`COc1cc(C2SCC(=O)N2c2ccc(-c3ccc(-n4c(-c5ccccc5)nc5ccccc5c4=O)cc3)cc2)ccc1O` (configuration not stated): the growth inhibition was 35%.

On to `COc1ccc(/C=C/c2sc3ccccc3[n+]2CCCCI)cc1OC`, for which the growth inhibition was 20%.

On to `Cc1c(C(C)C)cc(OCCO)cc1C(C)C`, for which the growth inhibition is -20%.

`Cc1cc(NCCCCCCCCNc2cc(C)nc3cc(N)ccc23)c2ccc(N)cc2n1`: the growth inhibition is 98% (active).

On to `C=C(Cl)COC(=O)Nc1cccc(Cl)c1`, for which the growth inhibition was 79% (active).

In the case of `CC(=O)OC1CC2C(C)(C)C(=O)C=C[C@]2(C)C2CCC3(C)C(=CCC3[C@H](CO)C[C@H](O)C(=O)C(C)(C)O)[C@]12C` (some centres not stated), the growth inhibition was 23%.

As to `COc1ccc(/C=C/C(=O)c2ccccc2)cc1OC`, the growth inhibition was 48%.

Consider `COc1c(O)c(C=O)c(Br)c(C=O)c1O`, for which the growth inhibition was 97% (active).

In the case of `O=[N+]([O-])c1cc(Cl)cnc1Br`, the growth inhibition is 82% (active).

Turning to `Cc1ccc2c(c1)C1(SC(C)C(=O)N1c1ccc(Cl)cc1)C(=O)N2` (configuration not stated), the growth inhibition was 97% (active).

Consider `COc1cc(CSc2ccc(O)cc2)cc(O)c1O`, for which the growth inhibition was 42%.

Regarding `Cc1ccc2c3ccc4c(c3n(C)c2c1)C(=O)C=CC4=O`, the growth inhibition was 49%.

Regarding `O=C(Nc1ccc(Cl)cc1)Nc1nnc2nc(C(C(=O)c3cccc([N+](=O)[O-])c3Cl)c3nc4nnc(NC(=O)Nc5ccc(Cl)cc5)n4[nH]c3=O)c(=O)[nH]n12`, the growth inhibition was 10%.

For the compound `O=C(O)C1CC(c2ccccc2)=NN1c1ccccc1` (configuration not stated), the growth inhibition is 84% (active).

In the case of `CCCCc1ccc(-n2c(C)c(COC(=O)NC)c(COC(=O)NC)c2C)cc1`, the growth inhibition is 95% (active).

For the compound `CCC(=O)c1cc(C(=O)C(=S)SC)cc(C(=O)C(=S)SC)c1`, the growth inhibition was 96% (active).

For the compound `CCn1c(O)c(C=Nc2ccccc2)s/c1=N/Nc1nc(-c2ccccc2)cs1`, the growth inhibition was 12%.

Regarding `Cc1ccccc1N=C(NO)c1ccccc1`, the growth inhibition is 33%.

Turning to `Cc1nc2ccccc2nc1NNc1ccccc1`, the growth inhibition is 34%.
